# Assays:
# Conditions in all cases: concentration: 1 μM, replicates: in singlicate; n = 1
# MRCKA = tested on: MRCKA
# MRCKB = tested on: T1, MRCKB
# T1 construct: gene CDC42BPB
# MST1R = tested on: MST1R
# MST1 = tested on: T2, MST1
# T2 construct: gene STK4
# MST2 = tested on: T3, MST2
# T3 construct: gene STK3
# MST3 = tested on: T4, MST3
# T4 construct: gene STK24
# MST4 = tested on: MST4
# MTOR = tested on: MTOR
# MUSK = tested on: MUSK
# MYLK2 = tested on: MYLK2
# MYLK4 = tested on: MYLK4
# MYLK = tested on: MYLK
# MYO3A = tested on: MYO3A
# MYO3B = tested on: MYO3B
# NDR1 = tested on: T5, NDR1
# T5 construct: gene STK38
# NDR2 = tested on: NDR2
# NEK10 = tested on: NEK10
# NEK11 = tested on: NEK11
# NEK1 = tested on: NEK1
# NEK2 = tested on: NEK2
# 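Note: KINOMEscan kinase panel screen.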
SMILES,%Inh (MRCKA) [%],%Inh (MRCKB) [%],%Inh (MST1R) [%],%Inh (MST1) [%],%Inh (MST2) [%],%Inh (MST3) [%],%Inh (MST4) [%],%Inh (MTOR) [%],%Inh (MUSK) [%],%Inh (MYLK2) [%],%Inh (MYLK4) [%],%Inh (MYLK) [%],%Inh (MYO3A) [%],%Inh (MYO3B) [%],%Inh (NDR1) [%],%Inh (NDR2) [%],%Inh (NEK10) [%],%Inh (NEK11) [%],%Inh (NEK1) [%],%Inh (NEK2) [%]
Nc1nc(-c2ccc3c(N)n[nH]c3c2)cc(N2CCC[C@@H](C(=O)Nc3ccccc3)C2)n1.O=C(O)C(F)(F)F.O=C(O)C(F)(F)F [GSK2288359],2,0,14,0,30,0,0,15,4,5,9,27,19,0,1,5,0,0,0,0
CN1c2ccc(-c3ccc(C(=O)NCCO)cc3)cc2-c2[nH]ncc2S1(=O)=O,0,5,0,5,35,10,0,23,0,0,0,87,6,0,26,0,0,0,8,6
Fc1ccc(Nc2nccc(-c3c(-c4ccc(Cl)cc4)nn4ncccc34)n2)cc1F [GW829058],2,21,0,13,11,0,30,26,26,16,0,38,15,21,24,28,19,25,17,16
COc1ccc(NC(=O)Nc2ccc(C)c(-c3ccc(C(=O)Nc4ccncc4)cc3)c2)cc1 [GSK1398475],19,0,36,0,0,0,0,4,0,0,0,0,1,0,17,0,0,0,0,0
FC(F)(F)c1ccc(-c2nn3ncccc3c2-c2ccnc(Nc3cccc(C(F)(F)F)c3)n2)cc1 [GW828205],31,17,0,0,21,0,0,0,0,0,1,40,0,0,19,0,0,0,0,0
Cc1cccc(-c2nc(Nc3ccc4[nH]nnc4c3)c3ccccc3n2)n1 [GW867587],0,2,0,0,0,0,0,5,2,0,1,0,0,0,0,6,0,0,0,0
O=C(c1ccc(-c2cc(-c3c[nH]nc3-c3ccccn3)ccn2)cc1)N1CCCC1 [GW792479],24,0,0,0,0,11,0,14,9,0,4,31,9,16,21,3,18,0,0,3
Cc1ccc(C)c(NC(=O)NCCNc2ccnc(Nc3ccc(F)cc3)n2)c1 [GSK1379878],12,0,7,0,0,0,0,2,0,0,0,8,0,0,0,16,11,17,0,0
Nc1n[nH]c2nnc(-c3ccccc3)cc12 [SB-517389],16,0,27,0,5,0,0,14,8,13,24,19,0,0,14,0,17,0,0,5
FC(F)(F)c1cc(Nc2nccc(-c3c(-c4ccc(Cl)cc4)nn4ncccc34)n2)ccc1Cl [GW829351],0,9,0,0,3,0,0,0,0,0,1,0,0,0,16,0,0,0,0,0
CNc1nccc(-c2c(-c3ccc(F)cc3)ncn2CCCN2CCOCC2)n1 [SB-222516],8,0,0,0,14,14,0,11,0,0,0,0,0,0,0,28,0,0,0,0

# — publication PMC5540273 (PLoS ONE, 2017)
